Test results: the supplement of paper PMC9177965

Each compound was assayed on HT29 sg-Ctrl (RNF43 wildtype) (assay: cell viability activity relative to DMSO (negative = inhibition); higher = more viable cells (less growth inhibition)). Settings: 5 µM; 96 h.
Method: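 Broad Repurposing Library primary screen at a single dose of 5 uM. HT29 sg-Ctrl and HT29 RNF43 G659fs CRISPR-edited isogenic cells were seeded at 2500 cells/well in 384-well plates in duplicate and treated for 96 h. Viability was read by CellTiter-Glo and reported as % activity relative to DMSO, with MG132 as the positive control (negative = growth inhibition).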
For `CN1CC[C@@H](c2c(O)cc(O)c3c(=O)cc(-c4ccccc4Cl)oc23)[C@@H]1CO`, the cell viability activity was -82.7%. `CCCCCCCCCCCCCCCC[N+](C)(C)Cc1ccccc1` gave a cell viability activity of -34.3%. `Cc1[nH]c2ccccc2c1CCNCc1ccc(/C=C/C(=O)NO)cc1` gave a cell viability activity of -96.1%. With `COC(=O)Nc1nc2cc(C(=O)c3cccs3)ccc2[nH]1` the cell viability activity was -78.3%. In the case of `CC(C)NCCCn1c(Sc2cc3c(cc2I)OCO3)nc2c(N)ncnc21`, the cell viability activity is reported as -85.8%. For `O=[N+]([O-])c1ccccc1S(=O)(=O)NCC1CCC(CNCC2CCc3ccccc3C2)CC1` (stereo not drawn), the cell viability activity was -61.4%. `O=C(NC1CCN(CCCCC2(C(=O)NCC(F)(F)F)c3ccccc3-c3ccccc32)CC1)c1ccccc1-c1ccc(C(F)(F)F)cc1` showed a cell viability activity of -92.3%. In the case of `Cn1cc(-c2[nH]c3cc(NC(=O)[C@H](N)C4CCCCC4)cc4c3c2C=NNC4=O)cn1`, the cell viability activity is reported as -79.1%. `CC(=O)N1CCN(CCOc2ccc(C3CCN(C4=Nn5c(nnc5C(F)(F)F)CC4)CC3)cc2)CC1` was tested, and the cell viability activity was -33.7%. Compound `CC(C)Nc1cc(-c2c[nH]c(C(=O)N[C@H](CO)c3cccc(Cl)c3)c2)c(Cl)cn1` has a cell viability activity of -78.7%. `O=C1c2c(O)ccc(O)c2C(=O)c2c(NCCNCCO)ccc(NCCNCCO)c21` showed a cell viability activity of -99.7%. In the case of `COC(=O)Nc1ccc(-c2nc(N3CCOCC3)c3cnn(C4CCN(C(=O)OC)CC4)c3n2)cc1`, the cell viability activity is reported as -38%. `CC(C)(C)c1nc(-c2cccc(NS(=O)(=O)c3c(F)cccc3F)c2F)c(-c2ccnc(N)n2)s1` showed a cell viability activity of -68.4%. `COc1cc(N2CCC(N3CCN(C)CC3)CC2)ccc1Nc1ncc(Cl)c(Nc2ccccc2S(=O)(=O)C(C)C)n1` was tested, and the cell viability activity was -66.5%. With `CCCCCCCC/C=C/CCCCCCCC(=O)OC[C@H]1O[C@@H](n2ccc(N)nc2=O)C(F)(F)[C@@H]1O` the cell viability activity was -51.8%. `CC(C)(O)C(=O)N1CCN(c2ccc(C(F)(F)F)c(C3=C(c4c[nH]c5ccccc45)C(=O)NC3=O)c2)CC1` was tested, and the cell viability activity was -32.7%. Compound `CCCCC(CC)CNC(=N)NC(=N)NCCCCCCNC(=N)NC(=N)NCC(CC)CCCC` (stereo not drawn) has a cell viability activity of -88.4%. `CCN(CC)CC1CCN(c2ncc3ncnc(Nc4ccc(F)c(Cl)c4)c3n2)CC1` was tested, and the cell viability activity was -16.4%. `CNC(=O)c1nn(C)c2c1C(C)(C)Cc1cnc(Nc3ccc(N4CCN(C)CC4)cc3)nc1-2` showed a cell viability activity of -74.1%. `c1cc(-c2cnn3cc(-c4ccc(N5CCNCC5)cc4)cnc23)c2cccnc2c1` showed a cell viability activity of -96.2%. Compound `CCCCCCCCCCC(CO)CCCCCCCC` (stereo not drawn) has a cell viability activity of -76.7%. Work on `CN(C)Cc1ccc(S(=O)(=O)n2ccc(/C=C/C(=O)NO)c2)cc1` yielded a cell viability activity of -64.6%. In the case of `O=C(CCCCCN1C(=O)c2cccc3cccc(c23)C1=O)NO`, the cell viability activity is reported as -71.7%. `CCCCCCOc1nsnc1C1=CCCN(C)C1` gave a cell viability activity of -58.7%. Work on `N#Cc1ccc(COC[C@H]2O[C@@H](n3c(NCc4ccc(Cl)c(Cl)c4)nc4c(N)ncnc43)[C@H](O)[C@@H]2O)cc1` yielded a cell viability activity of -31.3%. For `O=C(NC[C@H](O)CO)c1ccncc1Nc1ccc(I)cc1F`, the cell viability activity was -91.2%. For `C=CCc1cccc(/C=N/NC(=O)CN2CCN(Cc3ccccc3)CC2)c1O`, the cell viability activity was -42.7%. Work on `Cc1cc(NC(=O)NCCN2CCC(O)(Cc3ccccc3)CC2)c2ccccc2n1` yielded a cell viability activity of -24.3%. `CC(C)NC(=O)N1CC[C@H](NC2=Nc3cc(F)ccc3N(CC(F)F)c3ccc(Cl)cc32)C1` was tested, and the cell viability activity was -50.8%. Compound `CCOc1cc2ncc(C#N)c(Nc3ccc(F)c(Cl)c3)c2cc1NC(=O)/C=C/CN(C)C` has a cell viability activity of -78.7%. In the case of `COc1ccc(-c2nc(N3CCOCC3)c3sc(CN(C)c4ncc(C(=O)NO)cn4)cc3n2)cn1`, the cell viability activity is reported as -93.5%. In the case of `CCC1=C[C@@H]2CN(C1)Cc1c([nH]c3ccccc13)[C@@](C(=O)OC)(c1cc3c(cc1OC)N(C)[C@H]1[C@@](O)(C(=O)OC)[C@H](OC(C)=O)[C@]4(CC)C=CCN5CC[C@]31[C@@H]54)C2`, the cell viability activity is reported as -40%. `Nc1ncnc2c1nc(Br)n2[C@@H]1O[C@@H]2COP(=O)(O)O[C@H]2[C@H]1O` showed a cell viability activity of -6.53%. Work on `Clc1ccc(NN=C(c2ccccc2)c2ccccn2)nc1` yielded a cell viability activity of -65.6%. In the case of `CC(C)C[C@H](NC(=O)[C@H](Cc1ccccc1)NC(=O)c1cnccn1)B(O)O`, the cell viability activity is reported as -94.6%. `Nc1ncnc2c1c(-c1cnc3[nH]ccc3c1)nn2C1CCCC1` was tested, and the cell viability activity was -78.7%. In the case of `CCNCCCNCCCCNCCCNCC`, the cell viability activity is reported as -43.8%. `COc1cc2c(cc1OC)-c1cc3nc4ccccc4nc3n1C(C)(C)C2` gave a cell viability activity of -78.1%.
